# Whole data set: some 33,000 sequences, median “E-score (-0.5 to 0.5)” near -0.01, cut for the highest 2% near 0.26. The sample as a whole holds a higher share of the highest values than the screen did.
# Biological target: Ste12 (UniProt P13574)
# Assay: PBM E-score (8-mer binding enrichment) (E-score (-0.5 to 0.5)); higher = stronger / more preferred TF binding
# Settings: protein concentration: 200 nM; construct: GST-DNA-binding domain
# Summary of the method: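 Full-length yeast transcription factors or their DNA-binding domains, GST-tagged and expressed with PURExpress, were applied at about 100-200 nM to universal all-10-mer Agilent arrays. These arrays had been made double-stranded by primer extension on fresh or once-stripped slides. Detection used fluorescent anti-GST, normalisation used masliner, and E-scores for ungapped eight-base words pooled with reverse complements came from the Universal PBM Analysis Suite.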
# Chain of UniProt P13574 (P13574 whole entry): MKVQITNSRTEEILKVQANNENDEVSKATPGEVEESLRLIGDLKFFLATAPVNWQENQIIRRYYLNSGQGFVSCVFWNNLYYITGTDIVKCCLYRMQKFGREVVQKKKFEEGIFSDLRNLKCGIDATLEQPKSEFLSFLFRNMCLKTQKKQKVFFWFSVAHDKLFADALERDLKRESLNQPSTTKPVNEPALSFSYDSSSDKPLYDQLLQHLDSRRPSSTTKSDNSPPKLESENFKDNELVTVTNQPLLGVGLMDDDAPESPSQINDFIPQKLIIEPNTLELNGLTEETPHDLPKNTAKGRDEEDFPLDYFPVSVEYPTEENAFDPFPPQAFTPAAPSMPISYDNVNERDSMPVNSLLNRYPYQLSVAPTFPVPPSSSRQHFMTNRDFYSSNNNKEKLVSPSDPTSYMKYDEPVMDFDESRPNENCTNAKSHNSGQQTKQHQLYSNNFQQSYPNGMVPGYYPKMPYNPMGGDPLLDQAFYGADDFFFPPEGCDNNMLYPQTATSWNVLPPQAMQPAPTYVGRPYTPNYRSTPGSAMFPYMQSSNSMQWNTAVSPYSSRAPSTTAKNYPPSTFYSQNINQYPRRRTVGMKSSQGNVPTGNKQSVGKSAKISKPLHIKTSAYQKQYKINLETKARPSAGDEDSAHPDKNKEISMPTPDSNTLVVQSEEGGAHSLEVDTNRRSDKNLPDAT
row,Sequence,PBM E-score
1,TAGTTTCA,0.36
2,CGAGACAA,0.0198
3,TCGGTACA,0.0794
4,AAACATGC,0.231
5,GATAAATA,0.215
6,TGCGTCAA,0.0654
7,AAATCCGG,0.0201
8,GATAAAGA,0.0926
9,GAGCTCGC,-0.0349
10,AGGGTTTA,0.00108
11,GATATAAA,0.0834
12,AACTGTAT,0.134
13,CACATAGA,-0.0651
14,GGATAAGA,0.0906
15,ATTTGCGG,0.148
16,TTAGGAAA,0.292
17,GCGTAACA,-0.0008
18,ATCCGAAA,0.185
19,ATTTTGTG,0.281
20,ATTGGGAA,0.0116
21,ATCAATTA,0.289
22,CCGAATAG,-0.0705
23,AGGATTGC,-0.025
24,TACAAATA,0.218
25,CAATGAAA,0.258

row,Sequence,PBM E-score
1,CTGGCATC,-0.283
2,AACACTCG,0.0544
3,CGCATGAC,-0.0101
4,TAAAACAA,0.261
5,CGGGTTTC,0.323
6,TTAATAAA,0.344
7,CAAACGAA,0.101
8,ATATAAAA,0.307
9,GGGAAAAC,0.116
10,GAATAAGC,-0.0403
11,GCCGCCCA,0.0226
12,ACAAACAC,0.266
13,AGACTACC,-0.179
14,TAACAATA,0.239
15,CCGTTGAA,0.0239
16,ATATTATG,0.303
17,ATCGAAAA,0.125
18,GACATTGA,0.051
19,ACTGTGAT,-0.0243
20,ATATAGAT,0.179
21,AATTTCAA,0.106
22,ACCAGTAC,-0.11
23,GGTGGGAA,0.127
24,CTAGGAAA,-0.0731
25,AAATTGTC,0.268

row,Sequence,PBM E-score
1,CATGGTGG,-0.0711
2,CGCAGAAC,-0.122
3,CGTGGCGC,-0.1
4,GAAAATTA,0.206
5,CCGTTGCA,0.0898
6,CTGAACGA,-0.167
7,ATGAGTTA,-0.0873
8,CACCTTCC,0.0254
9,AATATATA,0.22
10,AGGAGCGC,-0.0491
11,ACACATCC,-0.0267
12,GTCTGAAC,0.114
13,ACTGACAA,0.0676
14,ATAAATGA,0.189
15,CACCATGA,0.0412
16,TCATAAAA,0.231
17,ACGCTGCC,-0.108
18,GTATGAGA,-0.0324
19,CACTTCAG,-0.198
20,ATTCCACA,0.268
21,CAAACGCC,0.0326
22,ACCAATTA,0.199
23,ATTCCCTG,0.0875
24,TATACAAA,0.127
25,ATACAAAA,0.209

row,Sequence,PBM E-score
1,AAATAAAA,0.291
2,GCCTTCCC,-0.0772
3,AAACATAA,0.306
4,GAAAAATA,0.217
5,AACAATTC,0.124
6,AACAGAGT,0.173
7,GTTACAAA,0.384
8,AGGAGCAA,-0.108
9,ATTTTAAG,0.161
10,ACGGGTCT,-0.211
11,CATTTAAA,0.277
12,AATGGGGG,-0.187
13,AGAGGGAG,-0.106
14,GACTCTAA,0.115
15,GGAGGACA,-0.106
16,GAAATTAC,0.176
17,CACCACTC,-0.164
18,ATAAATAA,0.266
19,GTGAAAAA,0.232
20,CTCATAAA,-0.00236
21,CACAACTA,0.153
22,GAAACGCA,0.323
23,ATGAGACC,-0.144
24,AGAAAAAA,0.19
25,AGATGAAG,0.102

row,Sequence,PBM E-score
1,AATGAAGC,-0.0558
2,TGTTTTAA,0.364
3,AACAAATG,0.176
4,CACCAAAA,0.216
5,CGGTTTCA,0.452
6,AACAACTA,-0.00598
7,ATAGATCG,0.0199
8,CGCGTACC,-0.113
9,GTTCACCA,-0.0697
10,CTCAACGC,-0.0089
11,TGATGCAA,0.137
12,TAAACAAA,0.244
13,AAACATGT,0.301
14,AGATGTGA,0.262
15,ATTAATCC,0.0655
16,GAAACAGA,0.287
17,GAGCTCCC,-0.0992
18,TTATCAAA,0.274
19,GGTAGAAC,-0.101
20,AATTAAAC,0.241
21,ATTGCTGC,-0.00539
22,CTGTTTGC,-0.0149
23,ACGTGAAT,0.0319
24,AACACTTC,0.135
25,AGCTGAAA,0.264

row,Sequence,PBM E-score
1,ATCTAAAC,0.127
2,AAATAGAT,0.275
3,AATTGAAT,0.131
4,AAAACAAG,0.104
5,AGGCGGGG,0.269
6,CAATACAC,0.0704
7,CATAAACC,0.0477
8,AAAAATTG,0.263
9,CCCCCCTC,-0.244
10,TCATGAAA,0.27
11,ATCTCAAG,0.0665
12,GAAACACC,0.311
13,ACATGAAC,0.0476
14,CCCGCCAC,0.213
15,AACCCCCG,-0.133
16,AAGAGATA,-0.0137
17,CGCCTCTA,-0.0334
18,CCCACCCA,0.269
19,GCCCGATA,-0.0773
20,AGTATAAA,0.228
21,CGAAACAC,0.348
22,CGTAAAGA,-0.0705
23,ATACATAA,0.21
24,ATTAAAAA,0.295
25,GTATCAGA,0.119

row,Sequence,PBM E-score
1,TGTAACAA,0.333
2,AGAGTCTC,-0.00303
3,GAAACCAC,0.164
4,ATTGAAAG,0.0623
5,CCCATACG,-0.123
6,AACAATAC,0.0824
7,CATTTAAC,0.212
8,AATATTAA,0.327
9,CAGTTTCG,0.181
10,AACTCGCC,-0.0534
11,CAAACGTC,0.0704
12,ATTCAAAC,0.279
13,AAAACATA,0.208
14,CGCTAGTC,-0.27
15,GATTTCCC,-0.0998
16,AATGAAGA,0.304
17,GTTCGCTA,-0.0318
18,CGTGAAAG,0.0979
19,GCCCTCGA,-0.216
20,AGGTTTTC,0.241
21,GCGGTTTA,0.13
22,AATTAGGC,0.179
23,ACGAAAGG,0.0336
24,CTGTGAGA,-0.0675
25,CTGTAACC,0.183

row,Sequence,PBM E-score
1,GTCCATAA,-0.172
2,AATAAGAG,0.0566
3,GAAAAAGA,0.241
4,CGTTTTTA,0.165
5,GTTTCACA,0.447
6,CTGTTTTC,0.0946
7,CAAAATTG,0.0598
8,GCAACAAC,-0.0707
9,ACTAATAC,0.131
10,CATTGTGG,0.0722
11,AGTGAACG,-0.109
12,GCCCCCAA,-0.0804
13,AATATAAG,0.198
14,CCCGTAAG,-0.0733
15,CCCGCCGG,0.158
16,GGTTTACA,-0.0303
17,ATTGCGAC,0.277
18,ACTTCCAT,0.0326
19,AAAACCTC,0.207
20,CTCACCAA,0.284
21,AGCCTCTG,-0.135
22,CTATTAAC,-0.0267
23,CTTTGAAC,0.0927
24,GTCTCCAA,0.0569
25,ATTAAATC,0.248

row,Sequence,PBM E-score
1,CCTGGCTA,-0.217
2,GCGTGACA,0.126
3,AGAGAGGG,-0.255
4,TGAGACAA,0.274
5,CTTCACAA,-0.0638
6,AAAGTCCC,-0.0967
7,GAGCCAGA,-0.0414
8,GAAAAAAC,0.174
9,AAAACCGC,0.0403
10,CCCGCGCC,0.168
11,CCCTCCCG,0.0504
12,ATAATAAA,0.255
13,AAGTATGC,-0.197
14,AAAAACCT,0.263
15,TTACAAAA,0.301
16,ACAATCCG,-0.0367
17,GCCCGCCA,-0.0776
18,ATGTTTGA,0.337
19,CTGCGCCC,-0.239
20,AAATCTTC,0.0263
21,GTCTAAAA,0.135
22,GCTGAAAA,0.17
23,AAACAACG,0.0956
24,GCAGGTAA,0.0649
25,AGTCAGTG,-0.0387

row,Sequence,PBM E-score
1,ATTATTTG,0.106
2,GGAAAATA,0.255
3,AAACCGCG,0.287
4,AAATTTGA,0.123
5,GAAAAAAA,0.369
6,ATGGAAAC,0.263
7,GTTATGAA,0.221
8,AGATGTGC,-0.154
9,CTCTCAAA,0.0271
10,CCCTCCAC,-0.0433
11,ATTTAAAG,0.275
12,GTGAAACA,0.48
13,ATTAAGGG,0.0581
14,CAGCGATC,-0.00075
15,AATGCGGT,-0.0129
16,CCAGATCC,-0.149
17,GGTGGGGA,0.318
18,CAAACCCG,0.0369
19,CAGGTCCC,-0.104
20,AAAAATTA,0.326
21,CGTTATAA,0.143
22,CTTAAAAA,0.22
23,CAAAAGAA,0.156
24,AAACGTTT,0.283
25,AATGAATG,0.292

row,Sequence,PBM E-score
1,ACCGTTAC,-0.0206
2,CAAACTTC,0.124
3,GTTTGAGA,0.311
4,TACCAGCA,-0.0129
5,TGTACTAA,0.053
6,AAGTTCGT,-0.226
7,GTGTAAGA,0.058
8,ATAAAACC,0.294
9,GCCGCGGC,0.29
10,CCTTTTCG,0.19
11,CTTTGTTA,0.219
12,AGACTGCT,0.0365
13,GAAAACGA,-0.0839
14,ATACACAG,-0.054
15,CAGCGTCG,-0.0332
16,ACGAAAAG,0.16
17,CTTTGAAA,0.318
18,CGTTTCAC,0.453
19,AACTTATG,0.0251
20,TCCGATCA,0.0466
21,CTTGAGGA,-0.147
22,AAATTTAG,0.169
23,AAACATAG,0.205
24,ATTTTGTA,0.16
25,ATCTGAAT,0.0272

row,Sequence,PBM E-score
1,AGTGGTAT,-0.0443
2,AAAGAATC,0.136
3,CACCATAG,-0.041
4,GAAACAAA,0.345
5,ATCTATGC,-0.0236
6,AAAGTGCG,0.0163
7,AGCTGGGA,-0.0199
8,AATGATAA,0.263
9,CTCCTCAG,-0.11
10,AAGAAACG,0.148
11,GTTTGTTA,0.169
12,ACAATTAT,0.212
13,CTTTAGCC,-0.029
14,ATCAATTC,0.0349
15,CAAAATAC,0.115
16,ATTCTGAC,0.0839
17,CCCGGCCG,-0.239
18,AGTTAAAA,0.286
19,ACCGTTTA,0.059
20,AATATGAA,0.269
21,ATAACAGA,0.115
22,AGCCCCTC,-0.00471
23,CGGTACTA,-0.0556
24,CCCGCGAG,0.119
25,GACCGATA,-0.00126

row,Sequence,PBM E-score
1,AAGCCCCA,-0.237
2,ACTGCAAT,0.109
3,AGGTTACT,0.0862
4,TATTTGCA,0.0371
5,CTGGTTTC,0.244
6,ATACCTCA,0.0605
7,TAAGGCAA,0.0326
8,CAGAATAC,0.0945
9,CAAATATA,0.0746
10,CGAACGAC,-0.034
11,TATCAAAA,0.302
12,AAAGATAG,-0.0536
13,ATTAATAA,0.289
14,CTTAATAA,0.232
15,GATTGAAA,0.243
16,AGGGCTCC,-0.236
17,GTTACAAC,0.289
18,AAAGTCAA,0.189
19,ATATTAAC,0.285
20,TCGGCCGA,0.0948
21,GTGTTTCA,0.489
22,ACTATAAC,-0.0368
23,CTTGGCTA,0.0252
24,TAAAAAAA,0.313
25,ATTTGAAG,0.0968

row,Sequence,PBM E-score
1,ATTAATGG,0.219
2,CTTTCTTA,0.0052
3,AAAATGAC,0.121
4,AAGAAACT,0.172
5,ATCACCGG,-0.0135
6,GGAGGGAA,-0.0917
7,CGTGTGAC,-0.0425
8,AGTCTGCA,-0.122
9,GCGTTTAA,0.103
10,AGTGTTTC,0.332
11,ATATGAAA,0.346
12,ACCCAGAT,0.0125
13,AATATAAT,0.138
14,AATTGAGT,0.195
15,AATTTTAA,0.318
16,GCGTCTCA,0.166
17,AAAACAGC,0.127
18,AACCGCCC,0.00313
19,ATATTATA,0.18
